Bioassay records: PubChem BioAssay, several laboratories
S1P4 antag = human S1P4 receptor antagonism | O95977 | S1P4-expressing cells, antagonist mode, reporter read-out | inhibition, % at 4.98 µM | hit rate 0.26% among 220,000; in the data active = inhibition above about 29%;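 also: 0% = wells stimulated with agonist and 100% = vehicle wells without agonist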
Target sequence (O95977 whole entry, looked up): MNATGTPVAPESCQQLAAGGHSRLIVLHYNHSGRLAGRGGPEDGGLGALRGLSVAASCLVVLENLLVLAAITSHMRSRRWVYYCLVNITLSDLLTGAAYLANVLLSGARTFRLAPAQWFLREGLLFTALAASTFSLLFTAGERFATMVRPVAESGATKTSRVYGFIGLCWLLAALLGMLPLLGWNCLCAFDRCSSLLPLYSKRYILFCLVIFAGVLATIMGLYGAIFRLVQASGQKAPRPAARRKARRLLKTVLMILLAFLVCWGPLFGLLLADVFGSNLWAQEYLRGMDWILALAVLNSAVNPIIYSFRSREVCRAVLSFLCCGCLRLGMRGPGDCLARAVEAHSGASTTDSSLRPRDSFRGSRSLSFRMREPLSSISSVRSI
S1P4 ag = agonists of human S1P4 receptor; O95977; activation, % at 4.98 µM; S1P4-expressing cell line, agonist reporter assay; hit rate 0.35% among 220,000; AID 1509; in the data active = activation above about 11%;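 also: 0% = DMSO vehicle and 100% = reference agonist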
m-calpain inh = blocks pig calpain II enzyme activity; purified calpain II, fluorogenic peptide substrate, 30 min; inhibition, % at 16 µM; hit rate 0.37% among 220,000;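 active = inhibition above about 50%, limit read from the data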
PERK inhibitor = human PERK inhibition, primary cell-based screen. Q9NZJ5. CHO PERK-DD fusion, SEAP luminescence translation reporter. inhibition, % at 5.6 µM. hit rate 0.17% among 220,000. AID 1416;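 active = inhibition above the mean inhibition of all tested compounds plus 3 SD, set separately per screening campaign, cut at about 2.9% in these data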;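 also: PERK kinase domain activated by AP20187 dimerizer at 100 nM; 0% = DMSO with dimerizer and 100% = rapamycin at 8.4 µM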
S1P3 antagonist = antagonists of human S1P3 receptor | CHO S1P3 NFAT-BLA reporter, FRET fluorescence, antagonist mode | inhibition, % at 4.98 µM | hit rate 0.27% among 170,000 | AID 485;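 active = inhibition above the plate cutoff, the mean inhibition of test wells on that plate plus 3 SD, cut at about 28% in these data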;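 also: cells challenged with S1P at its EC80 of 0.8 µM; blue over green emission ratio from cleaved BLA substrate after 4 h stimulation; 0% = S1P-stimulated wells and 100% = unstimulated DMSO-only wells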
S1P4 ag conf = human S1P4 agonism, confirmation; shares compounds with S1P4 ag; S1P4 agonist cell-based reporter assay; activation, % at 4.98 µM; hit rate 7% among 740; AID 1523; in the data active = activation above about 12%;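 also: 0% = vehicle and 100% = full reference agonist response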
S1P1 agonist = activates human S1P1, counter-screen for S1P4 agonists; shares compounds with S1P4 ag; S1P1 agonist cell-based assay, activation; activation, % at 4.98 µM; hit rate 4% among 740; AID 1563; in the data active = activation above about 21%;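 also: 0% = vehicle wells and 100% = reference agonist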
Numbers without * were called inactive; i = inactive; / = no result given; ! = not active in a repeat. Most compounds without a hit are left out; they make up all but 1.3% or so of the library.

SMILES	S1P4 antag	S1P4 ag	m-calpain inh	PERK inhibitor	S1P3 antagonist	S1P4 ag conf	S1P1 agonist
O=C(/C=C/c1ccc(Br)cc1)c1ccc(NC(=O)c2ccco2)cc1	-17.1	1.5	-57.7	-0.4	7.0	/	/
Cc1ccc(S(=O)(=O)N(C)c2ccc3sc(C)nc3c2)cc1	-12.3	1.0	-22.5	0.3	14.8	/	/
COc1cccc(CN2CCNC(=O)C2CC(=O)NCc2cn3cccc(C)c3n2)c1OC (stereo not drawn)	5.2	1.2	-24.8	0.5	0.6	/	/
O=C(O)CCC(=O)Nc1ccccc1C(=O)N1CCN(c2ccc(Cl)cc2)CC1	5.8	122.0*	-16.0	0.2	1.6	-1.5	-0.3
Cc1ccc(S(=O)(=O)N2CCCCC2)cc1NC(=O)c1ccc2c(c1)OCO2	-10.9	0.3	7.1	-0.5	5.1	/	/
Cn1c(CNc2ccc(F)cc2)nnc1SCC(=O)NNC(=O)Cc1ccccc1	4.8	15.7*	-20.9	0.9	-8.6	-1.9	0.0
NC(=S)NNC(=O)c1cc(C(F)(F)F)cc(C(F)(F)F)c1	-16.1	77.3*	-11.3	-1.0	-3.5	-1.1	0.5
CSc1ncc(CN2CCc3c([nH]c4ccccc34)C2c2cccc(O)c2)cn1 (stereo not drawn)	4.9	0.9	-84.9	-1.6	18.2	/	/
Cc1ccc(NC(=O)CS(=O)CC(=O)NCCCN(C)c2ccccc2)cc1 (stereo not drawn)	-7.5	24.6*	12.5	0.6	-29.1	-1.6	-4.2
CSc1ccc(NC(=O)Nc2cccn(Cc3ccccc3)c2=O)cc1	-24.4	33.5*	-0.7	0.2	10.6	-1.0	6.0
O=C(Cn1cnc2c(cnn2-c2ccccc2)c1=O)OCc1ccccc1	-14.8	-1.5	-29.1	0.8	-4.5	/	/
CCCCOc1ccc(NC(=O)CCSc2nccn2C)cc1	5.1	1.9	20.6	-0.3	-15.2	/	/
CCn1c(=O)c2cc(C(=O)N(C)c3ccccc3F)sc2c2ccccc21	-5.4	20.8*	16.3	-0.2	13.8	-1.7	-5.8
CCOCCN(C(=O)COC)c1cccc(OC)c1	-21.5	26.4*	-3.8	0.7	/	-1.2	-1.9
CN(C)c1ccc(/C=N/NC(=O)Cn2nnc3ccccc32)cc1	1.0	0.6	-95.8	-1.0	-24.9	/	/
CCOC(=O)c1sc(NC(=O)c2cccs2)nc1C	-23.0	-1.7	-11.2	0.1	/	/	/
CC/C(O)=C1\C(=O)CCCC1=NCc1nc2ccccc2[nH]1	-9.8	208.8*	37.1	-0.1	8.0	-2.5	0.5
CCOC(=O)Cn1nc(C)c(NC(=O)COc2cccc(Cl)c2)c1C	-24.1	11.9*	-21.4	-0.1	1.4	-1.2	-2.5
COCCSc1nc(N)c(NC(=O)c2ccc(OC)cc2)c(=O)[nH]1	-7.0	11.9*	-15.7	0.8	-13.1	-2.4	-4.0
CC(C)C[C@H](NC(=O)c1nc[nH]c1C(=O)NCc1ccccc1)C(=O)OCc1ccccc1	-21.0	20.5*	32.5	0.3	-11.1	25.9*	0.0
CN(C)S(=O)(=O)c1cc(NC(=O)COC(=O)Cc2cccc3ccccc23)ccc1Cl	-6.6	-1.1	5.5	0.3	5.8	/	/
CC(C)(C)C(=O)n1nc(-c2ccccc2)oc1=O	-8.1	0.1	-13.1	0.7	-0.5	/	/
CCc1ccc(OC2=NS(=O)(=O)c3ccccc32)cc1	-8.0	13.8*	-2.4	-0.7	-12.9	-1.9	-5.6
O=C(NCC1CCN(S(=O)(=O)c2ccccc2)CC1)Nc1ccccc1	8.4	3.0	26.4	-0.7	6.4	/	/
OC1CCCN(Cc2c3ccccc3cc3ccccc23)C1 (stereo not drawn)	-10.9	14.8*	i	0.1	/	-0.2	2.6
SMILES	S1P4 antag	S1P4 ag	m-calpain inh	PERK inhibitor	S1P3 antagonist	S1P4 ag conf	S1P1 agonist
Cc1nnc(SCCn2c(N3CCN(C)CC3)nc3c2c(=O)n(C)c(=O)n3C)s1	-6.6	45.0*	-30.7	-0.1	-0.6	0.0	8.6
CCCCNC(=O)C1CC(c2c(Cl)cccc2Cl)=NO1 (stereo not drawn)	-18.9	13.0*	-11.6	0.8	/	-2.1	-1.3
CC1(C)[C@@H](O)CC[C@]2(C)C3C(O)C=C4[C@H]5C[C@@](C)(C(=O)O)CC[C@]5(C)CC[C@]4(C)[C@]3(C)CC[C@@H]12 (stereo partly drawn)	/	/	-53.9	/	/	/	/
c1ccc2c(N3CCCCC3)nc(N3CCOCC3)nc2c1	-3.4	0.8	-22.3	-1.0	10.6	/	/
Cc1ccccc1-n1c(SCC(=O)N/N=C/C=C/c2ccccc2[N+](=O)[O-])nc2ccccc2c1=O	-14.8	14.1*	-101.0	-1.6	15.3	-2.9	-11.6
COc1ccc(OCCSc2nc(-c3ccccc3)cc(=O)[nH]2)cc1	-4.1	31.1*	-40.9	1.4	-12.2	-2.2	-1.9
Cc1ccsc1/C=N\NC(=O)Cn1nnc2ccccc21	-9.2	28.0*	22.5	0.4	5.9	-2.0	-6.0
Cc1nnc(SCCn2c(N3CCCCC3)nc3c2c(=O)n(C)c(=O)n3C)s1	-5.5	0.2	/	-0.5	-42.5	/	/
FC(F)(F)c1cccc(N2CCN(C(=S)NC3CCCCC3)CC2)c1	1.6	-1.9	34.1	0.9	1.4	/	/
Cc1ccc(Nc2nc(N)c(C#N)c(CC#N)c2C#N)cc1	-4.4	-2.5	17.6	-0.2	0.3	/	/
C=CCO/N=C(/C)c1ccc(Oc2cnccn2)cc1	-1.0	-1.2	-24.7	0.0	-0.1	/	/
CCN1/C(=N\N)c2cccc3cccc1c23	-7.1	4.1	-12.9	-0.5	-21.4	/	/
Cn1c(=O)c2ncn(CC(=O)O)c2n(C)c1=O	-1.8	0.2	-11.8	0.3	5.7	/	/
COCCCNC(=O)CCn1c(=O)c2ccccc2n(Cc2cccc([N+](=O)[O-])c2)c1=O	-13.3	-0.1	-22.3	0.0	-8.7	/	/
COC(=O)c1cc(C(=O)OC)cc(N2C(=O)CC(NNC(=O)c3ccc(C)cc3)C2=O)c1 (stereo not drawn)	-6.0	28.9*	12.0	1.3	0.4	-2.0	-1.9
Nc1nc(N2CCOCC2)nc2ccccc12	-0.3	21.6*	-311.3	0.3	-31.8	-1.3	-7.2
O=C(NC1CCN(Cc2ccccc2)CC1)c1cccc(S(=O)(=O)Nc2cc(C(F)(F)F)ccc2Cl)c1	-23.9	24.7*	-11.2	0.0	-3.8	-1.6	-1.7
CCOC(=O)c1cc2ccc(OC(=O)c3ccco3)cc2oc1=O	-155.5	148.6*	i	-0.5	-143.9	83.8*	95.6*
COc1ccc(NC(=O)c2cc(-c3ccccc3)nc3c2c(C)nn3-c2ccccc2)c(OC)c1	-8.1	23.5*	-30.2	-0.9	-14.8	-1.8	0.6
Cc1c(NC(=O)Cn2ccc([N+](=O)[O-])n2)c(=O)n(-c2ccccc2)n1C	-3.7	25.0*	26.7	-0.2	/	-0.6	-4.4
CN1CCN(Cc2c(O)ccc3cc(-c4ccccn4)c(=O)oc23)CC1	11.1	18.0*	i	0.3	-4.2	9.7	7.2
O=C(CCCN1C(=O)c2cccc3cccc(c23)C1=O)Nc1ccon1	-14.7	0.0	-30.8	0.8	-9.1	/	/
COc1ccc(CC(=O)NNS(=O)(=O)c2ccc(F)cc2)cc1OC	6.3	0.6	-9.8	-0.1	-15.9	/	/
